In PubChem BioAssay (NCI):
The panel holds about 79,000 compounds, 15% with a hit somewhere; the sample as a whole holds those more often. Values without a mark were called inactive. Active and inactive are the calls of the source. Rule as the data show it: active = growth inhibition above about 70%; inactive = the rest.

Experiments:
[1] = NCI Yeast Anticancer Drug Screen. Data for the rad50 strain (AID 155);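 also: 0% = growth of vehicle-only cultures of the same strain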; conditions: S. cerevisiae rad50 strain growth inhibition, active compounds read high
Outline: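 Vehicle-treated cultures provide the reference for the growth inhibition reported for compound-exposed, repair-deficient yeast.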

[2] = NCI Yeast Anticancer Drug Screen. Data for the mec2-1 strain (AID 157); conditions: S. cerevisiae mec2-1 strain, active compounds read high
Outline: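 Yeast mec2-1 mutant treated with compound. Readout: growth inhibition vs vehicle controls.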

[3] = NCI Yeast Anticancer Drug Screen. Data for the sgs1 mgt1 strain (AID 161);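 also: 0% = growth of cultures given vehicle only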; conditions: S. cerevisiae sgs1 mgt1 strain, active compounds read high
Outline: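 Read-out: growth inhibition vs vehicle controls. Cells: mutant yeast strain deficient in DNA damage repair.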

[4] = NCI Yeast Anticancer Drug Screen. Data for the cln2 rad14 strain (AID 165);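 also: 0% = growth equal to vehicle treated cultures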; conditions: S. cerevisiae cln2 rad14 strain, active compounds read high
Outline: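 cln2 rad14 yeast strain; compound exposure; growth inhibition read vs vehicle controls.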

[5] = NCI Yeast Anticancer Drug Screen. Data for the bub3 strain (AID 167); conditions: S. cerevisiae bub3 mutant strain, active compounds read high
Outline: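 Mutant yeast screening strain plus compound; vehicle-treated cultures serve as the 0% inhibition reference.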

[6] = NCI Yeast Anticancer Drug Screen. Data for the mlh1 rad18 strain (AID 175); conditions: S. cerevisiae mlh1 rad18 strain growth inhibition, active compounds read high
Outline: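 Yeast w/ defined DNA-repair lesions; compound exposure; growth vs vehicle controls → % inhibition.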

[7] = at 5.0 µM (retest, dose inferred, filed as 0.5)
[8] = at 50.0 µM (retest, dose inferred, filed as 5.0)

Structure (SMILES)	growth inhibition [1, 7]	growth inhibition [1, 8]	growth inhibition ([1]; at 50.0 µM)	growth inhibition [2, 7]	growth inhibition [2, 8]	growth inhibition ([2]; at 50.0 µM)	growth inhibition [3, 7]	growth inhibition [3, 8]	growth inhibition ([3]; at 50.0 µM)	growth inhibition [4, 7]	growth inhibition [4, 8]	growth inhibition ([4]; at 50.0 µM)	growth inhibition [5, 7]	growth inhibition [5, 8]	growth inhibition ([5]; at 50.0 µM)	growth inhibition [6, 7]	growth inhibition [6, 8]	growth inhibition ([6]; at 50.0 µM)
COc1cc(Br)c(CC(NC=O)c2ccc3c(c2)OCO3)cc1OC (configuration not stated)	-4%	81% (active)	62.5%	-3%	74% (active)	66.3%	-5%	95% (active)	36.5%	4%	95% (active)	57.4%	3%	98% (active)	96.3% (active)	-1%	81% (active)	56.5%
[CH3][Sn]1([CH3])[O]C(=O)CCN=Cc2c(ccc3ccccc23)[O][Sn]([CH3])([CH3])[O]C(=O)CCN=Cc2c(ccc3ccccc23)[O]1	57%	98% (active)	90.6% (active)	61%	99% (active)	92.8% (active)	82% (active)	99% (active)	93% (active)	24%	99% (active)	91.7% (active)	84% (active)	98% (active)	92.3% (active)	93% (active)	99% (active)	89.8% (active)
O=[N+]([O-])/C(Cl)=C(/C(Cl)=C(Cl)Cl)N1CCCCC1	-3%	16%	28.6%	8%	25%	11.7%	14%	27%	34.1%	13%	22%	1.5%	22%	34%	23.6%	2%	27%	43.1%
COC1OC(=O)CC1C1CC=C2C3CCC4CC(O)CCC4(C)C3CCC21C (configuration not stated)	1%	44%	83.3% (active)	3%	85% (active)	74.4% (active)	-22%	86% (active)	95% (active)	-8%	77% (active)	62.6%	-9%	73% (active)	64.8%	-5%	92% (active)	88.4% (active)
